Measurements reported in PubChem BioAssay (NCI).
About 79,000 compounds went through this panel and 15% of them were active in at least one assay; those are over-represented in the sample as a whole. The source made the active and inactive calls. No stated cut-off is given here; in the data, active means growth inhibition above about 70%; inactive means the rest.

What was measured:
[1] = NCI Yeast Anticancer Drug Screen. Data for the rad52 strain (AID 147);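 further: 0% = growth of vehicle-treated control cultures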; details: S. cerevisiae rad52 mutant growth inhibition, stronger effect = higher value
Outline: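 Inhibition of yeast growth, referenced to vehicle controls, was the measured output for a strain with defective DNA damage repair.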

[2] = NCI Yeast Anticancer Drug Screen. Data for the wt1 strain (AID 149);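 further: 0% = growth of vehicle-treated wt1 cultures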; details: S. cerevisiae wt1 strain (SPY 50644) growth inhibition, stronger effect = higher value
Outline: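 The wt1 strain was treated with compounds, and growth was compared with vehicle-treated cultures to give inhibition.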

[3] = NCI Yeast Anticancer Drug Screen. Data for the rad50EPP+ strain (AID 151);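 further: 0% = growth of vehicle-treated control cultures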; details: S. cerevisiae rad50 mutant strain, stronger effect = higher value
Outline: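 Genetically defined yeast (rad50EPP+, DNA damage repair alteration) is grown with compound, and inhibition of growth is expressed relative to vehicle-treated controls.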

[4] = NCI Yeast Anticancer Drug Screen. Data for the mgt1 strain (AID 153); details: S. cerevisiae mgt1 mutant growth inhibition, stronger effect = higher value
Outline: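 In the mgt1 strain, test compounds were added and growth inhibition was determined relative to vehicle-treated controls.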

[5] = NCI Yeast Anticancer Drug Screen. Data for the rad50 strain (AID 155);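 further: 0% = growth of vehicle-only cultures of the same strain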; details: S. cerevisiae rad50 strain growth inhibition, stronger effect = higher value
Outline: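 Cells are treated with compound, grown, and their growth is then scored against vehicle-only cultures of the same repair-deficient yeast strain.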

[6] = NCI Yeast Anticancer Drug Screen. Data for the mec2-1 strain (AID 157); details: S. cerevisiae mec2-1 strain, stronger effect = higher value
Outline: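 Each compound was tested on mec2-1 yeast, a strain altered in DNA damage repair or cell cycle control. Growth inhibition is reported relative to vehicle.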

[7] = NCI Yeast Anticancer Drug Screen. Data for the rad14 strain (AID 159);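 further: 0% = growth of vehicle-treated control cultures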; details: S. cerevisiae rad14 strain growth inhibition, stronger effect = higher value
Outline: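 Readout: yeast growth inhibition, referenced to vehicle-only cultures. Strain bears a defined alteration in DNA damage repair.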

[8] = NCI Yeast Anticancer Drug Screen. Data for the sgs1 mgt1 strain (AID 161);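 further: 0% = growth of cultures given vehicle only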; details: S. cerevisiae sgs1 mgt1 strain, stronger effect = higher value
Outline: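 Read-out: growth inhibition vs vehicle controls. Cells: mutant yeast strain deficient in DNA damage repair.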

[9] = NCI Yeast Anticancer Drug Screen. Data for the CLN2oe strain (AID 163);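 further: 0% = growth of vehicle-only control cultures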; details: S. cerevisiae CLN2oe strain, stronger effect = higher value
Outline: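 First, the altered yeast strain was treated with each compound; second, its growth was measured; finally, inhibition was derived by comparison with vehicle controls.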

[10] = NCI Yeast Anticancer Drug Screen. Data for the cln2 rad14 strain (AID 165);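 further: 0% = growth equal to vehicle treated cultures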; details: S. cerevisiae cln2 rad14 strain, stronger effect = higher value
Outline: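 Test compounds were added to cln2 rad14 yeast cultures; inhibition of growth was then determined by comparison with vehicle treatment.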

[11] = NCI Yeast Anticancer Drug Screen. Data for the bub3 strain (AID 167); details: S. cerevisiae bub3 mutant strain, stronger effect = higher value
Outline: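 Part of a panel of yeast mutants defective in DNA damage repair or cell cycle regulation. Each strain is grown with compound, and inhibition is calculated relative to solvent-treated cultures.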

[12] = NCI Yeast Anticancer Drug Screen. Data for the wt2 strain (AID 169);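 further: 0% = growth of vehicle-treated yeast cultures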; details: S. cerevisiae wt2 strain growth inhibition, stronger effect = higher value
Outline: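 The panel's yeast strains carry defined changes in DNA repair or cell cycle genes. Each strain is grown with compound, and growth loss is scored relative to vehicle.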

[13] = NCI Yeast Anticancer Drug Screen. Data for the mlh1 strain (AID 171);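 further: 0% = growth of vehicle-treated control cultures of the same strain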; details: S. cerevisiae mlh1 strain growth inhibition, stronger effect = higher value
Outline: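 Inhibition values reflect reduced yeast growth in the presence of compound, referenced to vehicle controls, using a strain chosen for its alteration in DNA repair or cell cycle control.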

[14] = NCI Yeast Anticancer Drug Screen. Data for the sgs1 strain (AID 173);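 further: 0% = growth of vehicle-only control cultures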; details: S. cerevisiae sgs1 mutant, stronger effect = higher value
Outline: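 Vehicle-treated cultures served as reference for growth inhibition of a yeast strain altered in DNA damage repair or cell cycle control after compound exposure.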

[15] = NCI Yeast Anticancer Drug Screen. Data for the mlh1 rad18 strain (AID 175); details: S. cerevisiae mlh1 rad18 strain growth inhibition, stronger effect = higher value
Outline: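 Inhibition values reflect reduced growth of mutant yeast versus vehicle-treated controls following compound exposure; the mutations affect DNA damage repair.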

[16] = NCI Yeast Anticancer Drug Screen. Data for the rad18 strain (AID 177); details: S. cerevisiae rad18 mutant growth inhibition, stronger effect = higher value
Outline: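 Steps: expose repair-mutant yeast to compound; measure growth; express as inhibition relative to vehicle control.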

[17] = at 5.0 µM (retest, dose inferred, filed as 0.5)
[18] = at 50.0 µM (retest, dose inferred, filed as 5.0)

Measured: growth inhibition

O=C(OCC=C1CCCC1)c1cc([N+](=O)[O-])cc([N+](=O)[O-])c1
active: [1]; at 33.0 µM 85% | [1]; at 100.0 µM 96% | [2]; at 33.0 µM 86% | [2]; at 100.0 µM 98% | [3]; at 33.0 µM 87% | [3]; at 100.0 µM 92% | [4]; at 33.0 µM 95% | [4]; at 100.0 µM 98% | [5]; at 33.0 µM 86% | [5]; at 100.0 µM 96% | [6]; at 33.0 µM 89% | [6]; at 100.0 µM 98% | [7]; at 33.0 µM 71% | [7]; at 100.0 µM 97% | [8]; [18] 81% | [9]; at 100.0 µM 96% | [11]; [18] 70% | [11]; at 100.0 µM 96% | [12]; at 33.0 µM 97% | [12]; at 100.0 µM 98% | [13]; at 33.0 µM 94% | [13]; at 100.0 µM 98% | [14]; at 33.0 µM 97% | [14]; at 100.0 µM 99% | [15]; [18] 94% | [16]; at 33.0 µM 95% | [16]; at 100.0 µM 98%
inactive: [1]; at 1.2 µM -1% | [1]; at 3.7 µM 2% | [1]; at 11.0 µM 21% | [2]; at 1.2 µM -6% | [2]; at 3.7 µM -1% | [2]; at 11.0 µM 10% | [3]; at 1.2 µM 3% | [3]; at 3.7 µM 16% | [3]; at 11.0 µM 53% | [4]; at 1.2 µM -1% | [4]; at 3.7 µM -1% | [4]; at 11.0 µM 16% | [5]; at 1.2 µM 0% | [5]; at 3.7 µM 4% | [5]; [17] 11% | [5]; at 11.0 µM 18% | [5]; [18] 57% | [5]; at 50.0 µM 4.3% | [6]; at 1.2 µM -3% | [6]; at 3.7 µM -2% | [6]; [17] 3% | [6]; at 11.0 µM 13% | [6]; [18] 48% | [6]; at 50.0 µM -14.6% | [7]; at 1.2 µM -2% | [7]; at 3.7 µM 1% | [7]; at 11.0 µM 12% | [8]; [17] -2% | [8]; at 50.0 µM 2.55% | [9]; at 1.2 µM -6% | [9]; at 3.7 µM 1% | [9]; at 11.0 µM 9% | [9]; at 33.0 µM 60% | [10]; [17] -24% | [10]; [18] 4% | [10]; at 50.0 µM -6.45% | [11]; at 1.2 µM -6% | [11]; at 3.7 µM -6% | [11]; [17] -21% | [11]; at 11.0 µM -1% | [11]; at 33.0 µM 61% | [11]; at 50.0 µM 5.55% | [12]; at 1.2 µM -3% | [12]; at 3.7 µM -3% | [12]; at 11.0 µM 16% | [13]; at 1.2 µM -2% | [13]; at 3.7 µM 4% | [13]; at 11.0 µM 22% | [14]; at 1.2 µM -1% | [14]; at 3.7 µM 4% | [14]; at 11.0 µM 26% | [15]; [17] 7% | [15]; at 50.0 µM 23.6% | [16]; at 1.2 µM -2% | [16]; at 3.7 µM 2% | [16]; at 11.0 µM 21%

CN1Cc2ccccc2/C=C\c2ccccc21
active: [3]; at 100.0 µM 71% | [5]; [18] 92% | [8]; [18] 90% | [11]; [18] 87% | [15]; [18] 89% | [16]; at 100.0 µM 78%
inactive: [1]; at 1.2 µM -3% | [1]; at 3.7 µM -4% | [1]; at 11.0 µM -1% | [1]; at 33.0 µM 25% | [1]; at 100.0 µM 39% | [2]; at 1.2 µM -3% | [2]; at 3.7 µM -2% | [2]; at 11.0 µM -3% | [2]; at 33.0 µM -4% | [2]; at 100.0 µM 7% | [3]; at 1.2 µM 0% | [3]; at 3.7 µM 9% | [3]; at 11.0 µM 23% | [3]; at 33.0 µM 36% | [4]; at 1.2 µM 0% | [4]; at 3.7 µM -3% | [4]; at 11.0 µM -1% | [4]; at 33.0 µM 7% | [4]; at 100.0 µM 22% | [5]; at 1.2 µM -6% | [5]; at 3.7 µM -10% | [5]; [17] -123% | [5]; at 11.0 µM -1% | [5]; at 33.0 µM 49% | [5]; at 50.0 µM 24.8% | [5]; at 100.0 µM 64% | [6]; at 1.2 µM 1% | [6]; at 3.7 µM 2% | [6]; [17] -47% | [6]; at 11.0 µM 1% | [6]; at 33.0 µM 1% | [6]; [18] 67% | [6]; at 50.0 µM 34.3% | [6]; at 100.0 µM -3% | [7]; at 1.2 µM -3% | [7]; at 3.7 µM -2% | [7]; at 11.0 µM 1% | [7]; at 33.0 µM 14% | [7]; at 100.0 µM 43% | [8]; [17] -57% | [8]; at 50.0 µM -5.4% | [9]; at 1.2 µM 0% | [9]; at 3.7 µM 2% | [9]; at 11.0 µM 3% | [9]; at 33.0 µM 2% | [9]; at 100.0 µM 3% | [10]; [17] -57% | [10]; [18] 18% | [10]; at 50.0 µM -30.4% | [11]; at 1.2 µM -2% | [11]; at 3.7 µM -1% | [11]; [17] -66% | [11]; at 11.0 µM 1% | [11]; at 33.0 µM 12% | [11]; at 50.0 µM -15.8% | [11]; at 100.0 µM 35% | [12]; at 1.2 µM 0% | [12]; at 3.7 µM 1% | [12]; at 11.0 µM 0% | [12]; at 33.0 µM -4% | [12]; at 100.0 µM 25% | [13]; at 1.2 µM 9% | [13]; at 3.7 µM 1% | [13]; at 11.0 µM -1% | [13]; at 33.0 µM -3% | [13]; at 100.0 µM 33% | [14]; at 1.2 µM 2% | [14]; at 3.7 µM 3% | [14]; at 11.0 µM 2% | [14]; at 33.0 µM 23% | [14]; at 100.0 µM 58% | [15]; [17] -109% | [15]; at 50.0 µM 22.6% | [16]; at 1.2 µM 0% | [16]; at 3.7 µM 2% | [16]; at 11.0 µM 15% | [16]; at 33.0 µM 47%
